# Sampled rows, rich in hits. Any-hit rate of the full collection: about 3.1%.
# CF NFkB inh – blocks PAF-induced NF-kB reporter in cystic fibrosis cells; inhibition, % at 5 µM; AID 588850; KKLEB NF-kB-GFP reporter, GFP fluorescence overnight; 360,000 compounds, 0.86% hits;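 active = at least 50% inhibition at 5 µM, scaled per plate between neutral and stimulator controls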;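 note: PAF is a Pseudomonas aeruginosa culture filtrate used as stimulus; plate controls were PAF-stimulated DMSO wells for no effect and unstimulated DMSO wells for full effect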
# KKLEB tox – reduces viability of KKLEB cystic fibrosis airway cells; KKLEB CF airway cells viability, ATPlite luminescence, overnight; active compounds read low; cells stimulated with P. aeruginosa culture filtrate; activity change (cytotoxicity), % at 5 µM; 360,000 compounds, 0.36% hits; AID 602141;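 active = corrected activity change at or below -50% at 5 µM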
# MITF TRPM1 inh – MITF TRPM1 promoter inhibition in SK-MEL-5 cells. SK-MEL-5 TRPM1 promoter luciferase, 24 h. inhibition, % at 12.5 µM. 330,000 compounds, 0.83% hits;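 active = mean inhibition across replicates of 60% or more, whatever share of single replicates reaches that level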
# Peg3 prom inh – reduces Peg3 promoter-driven luciferase expression in HeLa; 360,000 compounds, 1.7% hits; HeLa PEG-Prom luciferase reporter, luminescence, overnight; inhibition, % at 20 µM;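 active = inhibition of at least 50% at 20 µM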
# ABHD5 PLIN5 PPI – ABHD5-PLIN5 protein interaction inhibition; Q00G26+Q8WTS1; Split G. princeps luciferase complementation, luminescence, 4 h; inhibition, % at 4 µM; 360,000 compounds, 0.78% hits; AID 602281;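 active = inhibition above the mean inhibition across every tested compound plus 3 SD, cut at about 22% in these data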;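 note: 0% = DMSO only wells and the 100% control is not disclosed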
# Target sequence (Q00G26 whole entry, looked up): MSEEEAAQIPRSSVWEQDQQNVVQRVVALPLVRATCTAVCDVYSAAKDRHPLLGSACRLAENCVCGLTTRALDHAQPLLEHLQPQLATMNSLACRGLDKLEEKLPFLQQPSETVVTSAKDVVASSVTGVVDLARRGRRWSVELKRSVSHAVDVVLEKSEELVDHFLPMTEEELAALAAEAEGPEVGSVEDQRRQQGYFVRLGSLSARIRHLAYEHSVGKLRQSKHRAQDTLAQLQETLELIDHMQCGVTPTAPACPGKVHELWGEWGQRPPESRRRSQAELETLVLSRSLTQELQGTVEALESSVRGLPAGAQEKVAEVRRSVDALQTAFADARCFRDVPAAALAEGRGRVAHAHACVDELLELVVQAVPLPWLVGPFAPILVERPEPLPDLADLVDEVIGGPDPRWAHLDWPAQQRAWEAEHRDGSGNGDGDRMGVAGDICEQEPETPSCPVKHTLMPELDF
# Target sequence (Q8WTS1 whole entry, looked up): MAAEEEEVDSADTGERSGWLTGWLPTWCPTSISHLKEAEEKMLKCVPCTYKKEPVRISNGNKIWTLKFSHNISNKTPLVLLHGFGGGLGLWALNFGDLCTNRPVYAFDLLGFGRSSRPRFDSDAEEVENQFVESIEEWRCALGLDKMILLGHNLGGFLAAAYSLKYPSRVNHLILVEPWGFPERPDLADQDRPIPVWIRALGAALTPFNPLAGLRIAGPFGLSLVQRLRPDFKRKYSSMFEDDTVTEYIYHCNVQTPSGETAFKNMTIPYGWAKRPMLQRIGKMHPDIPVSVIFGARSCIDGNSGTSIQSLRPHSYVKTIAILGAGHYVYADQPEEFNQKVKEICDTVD
# HIF-2a inh – blocks HIF-2a reporter activity. 786-0 RCC cells HIF-2a reporter, luciferase luminescence, overnight. inhibition, % at 18.8 µM. 360,000 compounds, 0.72% hits;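 active = inhibition of the luminescence signal of 40% or more relative to plate controls, in a single-dose primary screen at 18.75 µM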
# An asterisk follows results filed as active; ? = inconclusive; . = no result given.
SMILES,CF NFkB inh,KKLEB tox,MITF TRPM1 inh,Peg3 prom inh,ABHD5 PLIN5 PPI,HIF-2a inh
O=C(/C=C/c1ccccc1)NC(N1CCOCC1)C(Cl)(Cl)Cl (centres undefined),-12,7,-10,-20,1,-17
CC(C)C[C@H]1CNC(=S)N1C[C@H]1CCCN1C[C@H](Cc1ccc(O)cc1)N1C[C@H](Cc2ccccc2)N(CC2CCCCC2)C1=S,-5,-4,.,16,8,-13
CCc1ccc(-c2nc(CN3CCC(C(=O)NCCN(CC)c4ccccc4)CC3)c(C)o2)cc1,1,-9,67*,108*,3,-49
C=CCn1c(O)c(C2=c3ccccc3=NC2=O)s/c1=N/c1nccs1,10,-13,.,41,-12,-1
COc1cccc(CNCCc2c[nH]c3ccccc23)c1OCc1ccccc1,10,-14,94*,105*,13,-8
COc1ccc2c(C(=O)CCl)c[nH]c2c1,73*,-52*,75*,48,9,-32
O=c1[nH][nH]c2c1C(c1ccc(F)cc1)OC(CCc1ccccc1)C2 (centres undefined),.,.,.,.,-2,9
N#Cc1cc2ccncc2c2ccccc12,6,-22,.,11,-1,22
CC(=O)NC1=NC(=O)/C(=C/c2cn(C(C)=O)nc2-c2ccccc2)S1,57*,-5,-4,-6,-32,6
CCOc1ccc(CN(C)CC(O)COC(c2ccc(OC)cc2)c2ccc(OC)cc2)cc1 (centres undefined),12,-6,-5,50*,7,-7
C=CC[C@H](CC(=O)N(CCO)Cc1ccccc1)C(=O)NC[C@H](OC(=O)[C@@H](CC=C)Cc1ccc(F)cc1)c1ccccc1,28,-5,17,60*,2,-3
COc1ccc(S(=O)(=O)N2CCOCC2)cc1NC(=O)COc1ccc2ccc(=O)oc2c1,-6,0,7,25,7,2
O=c1[nH]c(C2CCCN(S(=O)(=O)c3ccccc3)C2)nc2c1nnn2Cc1ccc2c(c1)OCCO2 (centres undefined),12,-2,2,34,-9,30
COc1ccc(C2=Nn3c(nnc3-c3ccccc3Cl)SC2)cc1OC1CCOC1 (centres undefined),38,-25,-4,-49,-1,-94
O=C1c2cccc3c([N+](=O)[O-])ccc(c23)C(=O)N1c1nccs1,-45,12,?,94*,11,40
COCCCNC(=O)[C@H](Cc1ccccc1)NC(=O)CC[C@H]1O[C@@H](n2ccc(=O)[nH]c2=O)[C@H](O)[C@@H]1O,-3,1,.,3,-9,2
CCOc1cc(/C=N/NC(N)=O)cc(Br)c1OCC(=O)Nc1cccc2ccccc12,-4,-18,-4,43,-3,25
Cc1cc(NCCCCCCCNc2cc(C)nc3cc([N+](=O)[O-])ccc23)c2ccc([N+](=O)[O-])cc2n1,7,11,?,102*,-8,33
CCC1CCCCN1S(=O)(=O)c1ccc(NC(=O)c2ccncc2)cc1 (centres undefined),-8,7,24,9,3,13
O=C(NC(c1ccc(-c2ccccc2)cc1)c1cnccn1)C1CCN(Cc2ccc(Oc3ccccc3)cc2)CC1 (centres undefined),9,-11,.,56*,17,-21
CSc1ccc(C2NN=C(c3ccccc3)S2)cc1 (centres undefined),-11,-61*,29,-88,-6,-85
COc1cc(-c2cc(NC=O)c3ncc(-c4ccccc4)n3c2)cc(OC)c1OC,3,-14,.,51*,-4,-66
COc1ccccc1N1CCN(Cc2ccc(O)c3ncccc23)CC1,6,-14,88*,34,1,5
O=C(COC(=O)c1nc(Cl)ccc1Cl)NCc1ccccc1,8,-2,13,7,0,12
O=[N+]([O-])c1ccc(O)c(/C=N/Nc2ccc(Cl)nn2)c1,62*,-81*,38,-9,2,-42
SMILES,CF NFkB inh,KKLEB tox,MITF TRPM1 inh,Peg3 prom inh,ABHD5 PLIN5 PPI,HIF-2a inh
S=C(Nc1ccccc1Cl)NC1CCN(Cc2ccccc2)CC1,8,-12,4,7,1,3
Cc1cc(NC(=S)N(CCN2CCCCC2)Cc2ccco2)ccc1Cl,8,-6,-4,7,6,4
Cc1cc(C)n(CC(O)Cn2c3ccc(Cl)cc3c3cc(Cl)ccc32)c(=O)n1 (centres undefined),12,-16,10,4,14,-19
O=C(CCn1nc(-c2ccc(Cl)cc2)ccc1=O)N1CCN(c2ccccc2)CC1,18,-1,1,10,-2,19
N=c1n(CC(=O)c2cccc([N+](=O)[O-])c2)c2ccccc2n1Cc1ccccc1,14,-16,51,58*,-4,5
Cc1oc(-c2ccc3c(c2)OCCO3)cc1C(=O)NCC(=O)O,-45,3,-15,-60,22*,-89
CCOc1ccc(N2C(=O)CC(Sc3nc4ccc(OCC)cc4s3)C2=O)cc1 (centres undefined),-10,-16,-47,-10,2,-106
Cc1ccc(/C=C/C(=O)c2c(C)nc3ccccn23)cc1,18,-9,-10,-235,1,-135
Cc1nn(CCCC(=O)Nc2cccnc2Cl)c(C)c1[N+](=O)[O-],-12,8,-7,-13,-3,7
CCOc1ccc(C2=Nn3c(nnc3-c3ccco3)SC2)cc1,-3,-68*,-4,25,-1,-9
N#Cc1ccc2c(=O)n(-c3ccccc3)sc2c1,31,0,.,-151,-16,-290
Cc1cc([N+](=O)[O-])ccc1-c1ccc(/C=N/NC(=O)c2ccc(Br)o2)o1,-11,-47,2,111*,10,-2
Cc1cc(=O)oc2cc(OCC(=O)NCCc3c[nH]c4ccc(F)cc34)ccc12,-10,-20,-15,-16,-7,7
CC(C)c1cccc(-c2ccc3c(c2)S(=O)(=O)c2cccc(C(=O)NCc4ccccc4Cl)c2C3=O)c1,41,-38,82*,51*,-6,0
Cc1ccc(-c2nn(-c3cc(N4CCNCC4)ccc3[N+](=O)[O-])c(=O)c3ccccc23)cc1,14,-28,47,102*,16,17
CCn1c2ccccc2c2cc(C3C(C#N)=C(N)Oc4n[nH]c(COC)c43)ccc21 (centres undefined),-7,-33,10,89*,2,19
Nc1ccc(C(=O)Nc2ccc(NC(=O)c3ccco3)c(O)c2)cc1,-19,4,-3,-57,3,-93
COc1cccc(NC(=O)N2CCN(c3nc(-c4cccc(OC)c4)cs3)CC2)c1,-9,7,17,51*,2,-29
Cc1ccnc2c1ccc1cccnc12,3,2,79*,24,-10,-30

# Screening results deposited in PubChem by several laboratories.
